# Screens (PubChem)
# Shown are actives, neighbours in structure and some others; about 11% of the full set was active somewhere.
# PNC inhibitor – High Content Assay for Compounds that inhibit the Assembly of the Perinucleolar Compartment; PC3M PTB-GFP, PNC prevalence imaging, 16 h; active compounds read low; activity change (PNC), negative = inhibition, % at 10 µM; 140,000 compounds, 3.1% hits; AID 2417, 2010;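 active means readout at or below -70, meaning at least 70% loss of cells showing the perinucleolar compartment, a nuclear body marking cancer cells; inconclusive means readout between -30 and a set limit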;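 further: plate controls were DMSO wells for no effect and camptothecin positive control wells for full effect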
#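 PC3M cells stably expressing PTB-GFP, 750–1000 cells/well, treated 16 h at 37 °C with compound (23 nl of library stock), in duplicate. After paraformaldehyde fixation and Hoechst stain, imaged at 20x; PNC prevalence scored by image analysis.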
# HPGD inh – qHTS Assay for Inhibitors of HPGD (15-Hydroxyprostaglandin Dehydrogenase) | 150,000 compounds, 4.3% hits | AID 894, 2007 | 15-hydroxyprostaglandin dehydrogenase [NAD(+)] (Homo sapiens), P15428 | Potency, µM, inactives show at the top dose activity change, negative = inhibition, most hits filed as inhibitors | purified HPGD, NADH fluorescence kinetic, PGE2 substrate; further: potency means the concentration at half of the fitted maximal effect
# Target sequence (P15428 whole entry, looked up): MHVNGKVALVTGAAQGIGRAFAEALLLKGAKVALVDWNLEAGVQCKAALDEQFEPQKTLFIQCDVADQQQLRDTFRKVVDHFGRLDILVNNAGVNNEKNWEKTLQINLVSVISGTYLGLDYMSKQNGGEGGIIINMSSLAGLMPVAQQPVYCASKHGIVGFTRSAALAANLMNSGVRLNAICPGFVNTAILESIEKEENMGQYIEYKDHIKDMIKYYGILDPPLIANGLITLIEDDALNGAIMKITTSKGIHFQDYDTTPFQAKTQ
#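 20 nM HPGD preincubated 15 min at room temperature with compound in 50 mM Tris-HCl pH 8, 0.01% Tween 20. Started with 1 mM NAD+ and 30 uM prostaglandin E2; NADH fluorescence (360/450 nm) read 5 times over 30-s intervals, last minus first.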
# IMPase cell inh – qHTS Assay for Identifying the Cell-Membrane Permeable IMPase Inhibitors | Inositol monophosphatase 1 (Rattus norvegicus), P97697 | CHO-M1 cells, IP1 accumulation, HTRF TR-FRET ratio | inhibition (IP1 accumulation), % at 46.1 µM | 120,000 tested, under 10 active | AID 901, 2007; active means well fitted curve in the direction sought with a large enough effect in the signal ratio, not every such curve was filed as active; inconclusive means small, poorly fitted or top-dose-only effect, or a change in a side signal; inactive means no such curve, though single readings can be large or run the other way; the % refers to the signal ratio;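 further: cells stimulated with carbachol in lithium chloride buffer; plate controls were DMSO basal wells for no effect and reference inhibitor wells for full effect; higher means more IMPase inhibition seen as more IP1 and lower FRET ratio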
#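 Measured: the HTRF emission ratio (665/620 nm) plus the 620 nm donor channel, each fitted to the Hill equation to give AC50. Cells were CHO-M1 given compounds up to 46 uM and a 30 min carbachol stimulation at 37C.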
# 12-hLO inh – qHTS Assay for Inhibitors of 12-hLO (12-human lipoxygenase). AID 1452, 2008. 150,000 compounds, 0.12% hits. purified 12-hLO, xylenol orange hydroperoxide absorbance. Potency, µM (series often up to 57.1 µM), for the others: at the highest dose activity change, negative = inhibition, usual class: inhibitors; active means well fitted curve in the direction sought with a large enough effect; inconclusive means small, poorly fitted or top-dose-only effect, or another doubt; inactive means no such curve, though single readings can be large; an effect the other way counts as inactive or inconclusive; further: potency means the concentration at half of the fitted maximal effect; nearly all actives have a fitted effect of over 55% in size
#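 Purified human 12hLO (150 nM final) was preincubated with compounds for 15 min at room temperature in 25 mM Hepes pH 7.0, 0.01% Triton X-100, then reacted with 40 uM arachidonic acid for 30 min. Hydroperoxide was detected with ferrous iron/xylenol orange.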
# ALDH1A1 inh – qHTS Assay for Inhibitors of Aldehyde Dehydrogenase 1 (ALDH1A1). Purified ALDH1A1, NADH fluorescence, propionaldehyde substrate. Potency, µM (top dose mostly 75.3 µM), without a hit: at the top dose activity, negative = inhibition, actives largely listed as inhibitors. 220,000 compounds, 7.3% hits. AID 1030, 2008;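 further: potency means the concentration at half of the fitted maximal effect; plate controls were no enzyme wells and a reference inhibitor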
# Target sequence (P00352 whole entry, looked up): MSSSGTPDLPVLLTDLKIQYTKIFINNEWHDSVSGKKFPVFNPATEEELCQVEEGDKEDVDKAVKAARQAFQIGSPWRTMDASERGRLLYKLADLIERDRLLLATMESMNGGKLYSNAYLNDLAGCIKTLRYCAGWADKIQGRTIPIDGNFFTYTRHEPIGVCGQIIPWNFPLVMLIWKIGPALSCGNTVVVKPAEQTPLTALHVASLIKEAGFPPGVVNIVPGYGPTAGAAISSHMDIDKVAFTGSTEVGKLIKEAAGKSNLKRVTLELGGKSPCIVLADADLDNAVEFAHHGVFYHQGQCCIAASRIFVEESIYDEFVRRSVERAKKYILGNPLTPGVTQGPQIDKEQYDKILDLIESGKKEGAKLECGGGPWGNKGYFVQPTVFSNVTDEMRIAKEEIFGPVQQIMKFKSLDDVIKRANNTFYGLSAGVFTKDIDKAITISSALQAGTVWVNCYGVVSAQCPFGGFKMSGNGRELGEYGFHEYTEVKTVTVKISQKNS
# IMPase Li inh – qHTS Assay for Identifying the Cell-Membrane Permeable IMPase Inhibitors: Potentiation with Lithium; CHO-M1 cells, IP1 TR-FRET (IP-One), carbachol + lithium; Potency, µM (series often up to 59.4 µM), for inactives: at the highest dose activity, negative = IMPase inhibition, most hits filed as inhibitors; 210,000 compounds, 0.35% hits; AID 1457, 2008; active means well fitted curve in the direction sought with a large enough effect; inconclusive means small, poorly fitted or top-dose-only effect, or another doubt; inactive means no such curve, though single readings can be large; an effect the other way counts as inactive or inconclusive;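 further: IP1 builds up when IMPase is blocked and the TR-FRET signal falls; potency means the concentration at half of the fitted maximal effect; plate controls were basal vehicle for no effect and high inhibitor control for full effect; nearly all actives have a fitted effect of over 50% in size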
#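 CHO cells stably expressing M1 receptor (2000/well) were cultured 16–30 h, then exposed to compounds with a small lithium addition for 30 min at 37C. IP1 was measured by TR-FRET competition; AC50 from Hill fits.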
# Numbers without * were called inactive; ? = inconclusive; . = no result shown; [ ] = another dose, or the depositor's remark. Unless noted, the call rests on the fitted dose curve; in most records, active means well fitted inhibition curve with a large enough effect (not every such curve was filed as active); inconclusive means small, poorly fitted or top-dose-only effect, or another doubt; inactive means no such curve, though single readings can be large or run the other way. Unless noted, on the % scale 0 is the no-effect control and ±100 the full control effect.
SMILES,PNC inhibitor,HPGD inh,IMPase cell inh,12-hLO inh,ALDH1A1 inh,IMPase Li inh
Cc1ccc(C2=N/C(=C\N3CCCCC3)C(=O)O2)cc1,-18,?,-6,-1%,?,35%[38.3 µM]
CCCn1c(SCC(=O)N2c3ccc(F)cc3CCC2C)nnc1-c1ccccn1 (stereo not given),-119*,-10%,-6,-3%,?,16%
CCCCCCC1CC(=O)NC(=S)N1 (stereo not given),.,.,.,.,4µM*,5%
C=C1c2cccc(O)c2C(O)=C2C(=O)[C@@]3(O)C(O)=C(C(N)=O)C(=O)[C@@H](N(C)C)[C@@H]3[C@@H](O)[C@H]12,.,10µM*,-1[20.6 µM],-7%[25.6 µM],6%[20.9 µM],-3%
COC(=O)C(CCCCN1C(=O)C2C3C=CC(C3)C2C1=O)N1C(=O)C2C3C=CC(C3)C2C1=O (stereo not given),25,-14%,-7,-2%,?,7%[38.3 µM]
Fc1ccccc1Nc1nc2c(s1)CCc1ccccc1-2,-23,22µM*,.,?,5%,17%
CCCN(CCC)C(=O)CSc1nc2n[nH]c(C)c2c(=N)n1-c1ccc(OCC)cc1,?,.,3,-13%,3.2µM*,.
CC(C)c1ccc(OCC(=O)Nc2ccc(S(=O)(=O)Nc3ncccn3)cc2)cc1,.,.,-4,.,.,.
C#CCNC(=O)C1=C[C@@H](c2coc3ccccc3c2=O)C[C@@H](OCCCCO)O1,.,.,.,.,10µM*,-4%
Cc1ccc(S(=O)(=O)N(C)CC(=O)N2CCCC2)cc1,1,-13%,10,-1%,3.5µM*,-2%
COc1ccc(-c2csc(CCN3N=C(C)CC3=O)n2)cc1,.,.,.,.,2µM*,8%
CNC(=O)[C@H](Cc1c[nH]c2ccccc12)NC(=O)[C@@H](CC(=O)NO)CC(C)C,.,.,.,.,3%,-4%
COc1ccc(NC(=S)NCCCCCC(=O)C[N+](=O)[O-])cc1,.,.,.,.,2.5µM*,-7%
c1ccc2sc(SSc3nc4ccccc4s3)nc2c1,.,10µM*,.,2%,0.25µM*,0%
CC1(C)O[C@H]2[C@@H](c3[nH]nc4c(=O)[nH]c(=O)[nH]c34)OC[C@H]2O1,.,-8%,.,-4%[11.4 µM],-7%[13.5 µM],-1%
Cc1cc(NS(=O)(=O)c2ccc(Nc3nc(-c4sc(N)nc4C)cs3)cc2)no1,7,-17%,7,-12%,1%,-4%[38.3 µM]
CCn1c(=O)cc(OCC(=O)N(C)C2CCCCC2)c2ccccc21,-19,-10%,-6,-2%,20µM*,14%[38.3 µM]
Cc1ccc(-n2ncc(Br)c(Br)c2=O)cc1,.,.,.,.,3.2µM*,?
Cc1sc(NC(=O)c2ccccc2)c(C(c2ccccn2)N2CCN(CCO)CC2)c1C (stereo not given),18,-18%,12,1%,17%,-6%
CC1CCCCN1C(=O)CSc1nnc(-c2c[nH]c3ccccc23)o1 (stereo not given),-26,-18%,?,-7%,25µM*,9%[38.3 µM]
CNc1ncnc(Sc2ccc(Cl)cc2)c1[N+](=O)[O-],.,.,.,.,5%,.
CCn1c(CNC(=O)c2ccc(OC)c(OC)c2)nnc1SCC(=O)Nc1ccc(OC)cc1,19,-1%,.,6%,0%,-8%
c1ccc(CNc2ncncc2-c2ccoc2)cc1,.,.,.,.,?,-3%
COc1ccc(-c2oc(NC(=O)CSc3ncn[nH]3)c(C#N)c2-c2ccc(OC)cc2)cc1,-7,-13%,-1,-29%,-9%,-2%[38.3 µM]
Cc1ccc(CNC(=O)COc2ccc(C(=O)c3ccc(F)cc3)cc2)cc1,-20,40µM*,-6,-2%,?,1%
SMILES,PNC inhibitor,HPGD inh,IMPase cell inh,12-hLO inh,ALDH1A1 inh,IMPase Li inh
CC(C)(C)COS(=O)OCC(C)(C)C,.,-1%,.,0%[11.4 µM],-5%[13.5 µM],2%
COc1ccc(-c2noc(CCC(=O)NC3CCCCC3)n2)cc1OC,-1,35µM*,-11,4%,6%,31%[38.3 µM]
CCN1C(=S)SC(=O)C1=C1C=C(C)N(CCO)C(C)=C1,?,?,26,-18%,16µM*,31%[38.3 µM]
Cc1nc(SCC(=O)NCCc2ccccc2)c2oc3ccccc3c2n1,-100*,-20%,0,7%,-1%,6.3µM*
CC(C)(C)c1ccc(-c2nc(S(=O)(=O)c3ccccc3)c(N3CCOCC3)o2)cc1,.,.,3,.,.,.
O=c1c(-c2ccc(Cl)cc2)nc2cnc(N3CCNCC3)nc2n1Cc1cccs1,.,.,.,.,?,17%
C/C(CCN1CCCc2nc(C)c(C)cc21)=N\O[C@@H](C)CN1CCCc2nc(C)c(C)cc21,.,.,.,.,-2%[13.5 µM],.
COc1cccc(NC(=O)CN2CCN(S(=O)(=O)c3ccc(C(C)C)cc3)CC2)c1,-28,-15%,10,2%,22µM*,28%[38.3 µM]
O=C(NNS(=O)(=O)c1ccc2ccccc2c1)C1CCN(Cc2ccccc2)CC1,12,1%,16,3%,-1%,30%[38.3 µM]
CCOC(=O)c1c(NC(=O)C2CCCO2)sc2c1CCC2 (stereo not given),?,-19%,?,-11%,22µM*,13%[38.3 µM]
Nc1ncnc2c1ncn2[C@@H]1O[C@@H](CO)[C@H](O)[C@@H]1O,.,.,-1,2%,.,.
CC(C)c1ccc(/C=C2\C=C(c3ccc4ccccc4c3)OC2=O)cc1,.,-8%,.,-7%[11.4 µM],8%[13.5 µM],-1%
C=CCn1c(CSCc2ccccc2)nnc1SCC(=O)N1CCN(c2ccccc2)CC1,2,.,7,-6%,0.79µM*,.
CCc1ccc(N(C(=O)c2csnn2)C(C(=O)NCc2ccccc2)c2ccco2)cc1 (stereo not given),51,-14%,3,5%,7.9µM*,8%[38.3 µM]
CCc1nnc(NC(=O)CSc2nnc(-c3ccccc3O)n2CC)s1,33,-4%,6,4%,1%,-25%[38.3 µM]
CC(C)[C@@H](CC(=O)N[C@@H]1CCCC[C@H]1C(=O)N[C@H](CC(=O)N[C@@H](CCC(=O)O)CC(=O)O)Cc1c[nH]c2ccccc12)NC(=O)C[C@H](Cc1c[nH]c2ccccc12)NC(=O)[C@@H]1CCCC[C@H]1N,.,1%,.,3%,15%,12%
